Source: PubChem BioAssay (NCI)
The panel holds about 83,000 compounds, 20% with a hit somewhere; the sample as a whole holds those more often.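 The test compound was applied at a single concentration to cells in 96-well plates for 48 hours, and percent growth was recorded.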 A number with no mark means an inactive call. The source made the active and inactive calls. Rule for the calls: active = growth percent below 10; inactive = the rest.

These compounds were tested on HL-60(TB) leukemia (assay: NCI-60 one-dose screen, 48 h (100 = growth as untreated, 0 = no growth, -100 = all killed)). Settings: 10 µM unless noted.

With c1ccc2c(-c3nc(-c4c[nH]c5ccncc45)cs3)c[nH]c2c1 as the compound, how does the growth read?
Its growth is 45.9%.

For COc1ccc2c(c1)N(CCO)C1=C(C(=O)OC1)C2c1ccccc1 (configuration not stated), which growth is on record?
The growth was -20% (active).

How did the growth turn out when NC(=S)N/N=C(/c1ccccc1)c1ccccc1N was run?
Its growth is 73.3%.

Which growth does the source give for CC1Cc2c(Cl)ncnc2N(C)c2ccc(Cl)cc21 (configuration not stated) here?
Its growth is 13.3%.

How did the growth turn out when COc1ccc(/C(=N/O)c2cc(OC)c(OC)c(OC)c2)c(OC)c1N was run?
Its growth is -24.6% (active).

Which growth does the source give for O=C(CN1CCOCC1)Nc1ccc(Cn2nnc3c2C(=O)c2nnn(Cc4ccc(NC(=O)CN5CCOCC5)cc4)c2C3=O)cc1 here?
The growth was -39.1% (active).

How did the growth turn out when Clc1ccc2c(NCCCNc3nccc(Nc4ccc(Br)cc4)n3)ccnc2c1 was run?
The growth was -69.2% (active).

CCn1cc(C(=O)N/N=C/c2ccc(Br)cc2)c(=O)c2cc(F)c(N3CCNC(C)C3)c(F)c21 (configuration not stated) was tested. Which growth did it give?
The growth was 48.7%.

NC(C(=O)O)C(O)c1ccco1 (configuration not stated) was tested. Which growth did it give?
Its growth is 116%.

For COc1cc(-c2ccc[nH]2)[nH]c1/C=C1\N=C(C)C(C(=O)NC(C)C)=C1C, which growth is on record?
The growth was 26.1%.

For Nc1ccc(CC(=O)O)c(N)c1, which growth is on record?
Its growth is 102%.

Nc1cc(O)cc(O)c1 was tested. Which growth did it give?
Its growth is 98.6%.

C=CCSSC1N=CNc2nc[nH]c21 (configuration not stated) was tested. Which growth did it give?
The growth was 32%.

For COc1ccc(C(Cc2ccccc2)NCCN2CCOCC2)cc1 (configuration not stated), which growth is on record?
Its growth is 93.8%.

With CCOc1ccc(NC(=O)Nc2cc(C(C)C)ccc2C)cc1 as the compound, how does the growth read?
The growth was 95.2%.

How did the growth turn out when Clc1nc2ccc(Br)cc2cc1-c1nc2ccccc2[nH]1 was run?
The growth was 87.6%.

CC1CCCN(CCCCCOc2ccc3oc4ccc(Cl)cc4c(=O)c3c2)C1 (configuration not stated) was tested. Which growth did it give?
The growth was 48.6%.
